Screening data: PubChem BioAssay, Broad Institute
This is a sample that favours compounds with a hit; in the whole collection about 1.3% have one here.
HIF activator = HIF pathway transcriptional activation. U2OS HRE-luciferase reporter, luminescence; normalized: DMSO 0%, desferrioxamine 100%. activation, % at 7.5 µM (by protocol). 300,000 tested, 0.32% active. AID 1910;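 active = mean activation of at least 10% of the iron chelator positive control signal, with at least half of replicates also reaching 10%; inconclusive = mean and replicate majority disagree about reaching 10%; inactive = mean and most replicates under 10%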
Rce1 inh = yeast Ras-converting enzyme inhibition | calls only | 290,000 tested, 0.27% active | yeast membranes, quenched prenylated peptide cleavage fluorescence | Q03530;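 active = fall in fluorescence gain of 50% or more versus controls, with final raw signal at or below 3038400; inconclusive = same 50% fall but final raw signal above 3038400; inactive = fall in fluorescence gain under 50%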
Target sequence (Q03530 whole entry, looked up): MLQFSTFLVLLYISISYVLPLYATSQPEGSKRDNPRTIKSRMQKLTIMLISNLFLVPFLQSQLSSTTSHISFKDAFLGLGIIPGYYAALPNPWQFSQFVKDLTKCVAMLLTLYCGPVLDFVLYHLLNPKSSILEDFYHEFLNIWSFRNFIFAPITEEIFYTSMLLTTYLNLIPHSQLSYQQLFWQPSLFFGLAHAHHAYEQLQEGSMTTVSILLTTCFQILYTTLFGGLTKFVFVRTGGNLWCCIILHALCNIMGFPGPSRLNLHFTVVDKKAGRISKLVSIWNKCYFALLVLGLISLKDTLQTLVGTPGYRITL
AI-2 QS modul = modulators of Vibrio harveyi AI-2 quorum sensing system | Vibrio harveyi JMH597 AI-2 luminescence/OD600 ratio, 9 h; stronger effect = lower value; strain lacks LuxN and CqsS sensors; 0 = neutral-control median | activity change, % at 7.5 µM | 300,000 tested, 0.4% active; in the data active = activity change below about -75%, passing the limit was not always enough; inconclusive = no clear call, values can overlap the other calls;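 also: luminescence divided by OD600 gain over 9 h not by final OD600 alone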
PGC1a acetyl inh = lowers PGC1a acetylation signal in U2OS cells | 350,000 tested, 0.17% active | AlphaScreen anti-acetyl-lysine; with virally co-expressed GCN5 acetyltransferase | AID 651687 | inhibition, % at 15.6 µM;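 active = every replicate shows inhibition of at least 40%; inconclusive = mean inhibition at least 40% but some replicate below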
Statin myotox sup = suppression of simvastatin myotoxicity; 330,000 tested, 0.78% active; AID 602340; rescue of ATP level, % at 7.49 µM; C2C12 myotubes + simvastatin, ATP luminescence, 48 h; scaled: DMSO 0, geranylgeraniol control 100;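 active = mean ATP rescue above about 67%, or every replicate alone reaching that limit, limit read from the data, passing the limit was not always enough; inconclusive = no clear call, values can overlap the other calls; inactive = mean under the limit and some replicate under it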;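 also: myotubes were challenged with 10 µM simvastatin during compound exposure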
COX5a expr inh = C2C12 myotube COX5a expression inhibition; shares compounds with PGC1a acetyl inh; C2C12 myotubes PGC-1a adenovirus, COX5a qPCR; maximal activity, %; 45 tested, under 10 active; AID 743461;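 active = fitted dose curve reaching 40% activity at or below the highest valid dose tested; inconclusive = flat fit between 30% and 70%, or an unusable fit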
AID743468 = change in PGC-1a target gene PDK4 expression, dose response, C2C12 myotubes, RT-qPCR, cherry-pick; 45 tested, under 10 active; shares compounds with PGC1a acetyl inh; PGC-1a adenovirus, PDK4 mRNA qPCR; PDK4 expression increase, % at 19.5 µM;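 active = fitted curve reaching a 40% PDK4 expression rise at or below the top valid tested dose; inconclusive = no clear call, values can overlap the other calls; inactive = the rest, including shifts the wrong way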
A number is an active result; – = inactive; ? = inconclusive; · = no result given.

SMILES	HIF activator	Rce1 inh	AI-2 QS modul	PGC1a acetyl inh	Statin myotox sup	COX5a expr inh	AID743468
Cc1cccc(NC(=O)CNC(=O)Cn2ncc(Cl)c(Cl)c2=O)c1C	·	·	·	?	–	–	–
O=C(C[C@H]1CC[C@@H](NC(=O)c2ccccc2)[C@H](CO)O1)Nc1ccc(-c2ccccc2)cc1	·	·	·	43.7	–	–	–
COc1ccc2c3c([nH]c2c1)[C@H](CO)N(C(=O)c1cnccn1)CC31CCN(S(C)(=O)=O)CC1	·	·	·	–	·	·	·
CC(C)NC(=O)N1[C@H](CO)[C@@H](c2ccccc2)C12CN(Cc1ccccc1)C2	·	·	·	–	·	·	·
O=C(Nc1ccc(C(F)(F)F)cc1)N1C[C@@H]2N[C@H](C1)C2c1ccc(-c2ccccc2)cc1 (some centres not stated)	·	·	·	?	·	–	–
CO[C@@H]1CN(C)C(=O)c2cc(NC(=O)C3CCC3)ccc2OC[C@H](C)N(Cc2ccncc2)C[C@H]1C	·	·	·	–	–	·	·
Cc1ccc(NC(=O)/C(C#N)=C/c2cccs2)c(C)c1	–	–	–	–	·	·	·
COc1ccc(S(=O)(=O)Nc2cc(C(=O)NCCCOC(C)C)ccc2N2CCOCC2)cc1	–	–	–	·	·	·	·
Cc1nc(Nc2ccc(S(N)(=O)=O)cc2)sc1C(=O)Nc1ccccc1	–	–	–	?	·	–	–
COc1ccccc1C#Cc1ccc([C@@H]2[C@H]3CN(C(=O)C4CCCC4)CCCCN3[C@H]2CO)cc1	·	·	·	–	·	·	·
Cc1cc2c(c(/C=C/C(=O)c3ccccc3)c1)OC1(C=C2)Oc2ccccc2C(=O)N1C (configuration not stated)	–	–	–	49.6	·	–	–
CC(=O)N(C)C[C@H]1Oc2cc(-c3ccc(C#N)cc3)ccc2S(=O)(=O)N([C@H](C)CO)C[C@H]1C	·	·	·	–	–	·	·
